± gives the standard deviation of the averaged measurements.

Here are results for 26 compounds from the supplement of paper PMC6522484.

Test [1] deals with DLD1. Briefly: cell viability (CellTiter-Glo) relative to plate median (fraction of plate median); higher = more viable cells. The conditions noted are these: 5 µM; treatment time 24 h; reporter: 7TFP. The method in brief: (§1)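 Stable lentiviral TCF/Wnt firefly luciferase reporters (7TFP or TCF4/Wnt) were present in the colorectal cancer cell lines used. These cells received library compounds at a final 5 µM for 24 h, and parallel plates were read for firefly luciferase or CellTiterGlo luminescence. Each well was normalised to the plate median, and the value reported is the mean of two independent replicates.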
A general note: Cellular ATP, detected with luciferase, serves as a proxy for viable cell number.

A further test has as its system HCT116. The test is described as above. The conditions noted are these: 5 µM; treatment time 24 h; reporter: TCF4/Wnt. The method in brief:
as §1

Test [2] deals with SW480. Described as above. Particulars: 5 µM; treatment time 24 h; reporter: 7TFP. In outline: as §1
In test [3] the test system is DLD1. The test can be described thus: TCF/Wnt firefly luciferase reporter signal relative to plate median (fraction of plate median); higher = higher Wnt reporter signal. The conditions noted are these: 5 µM; treatment time 24 h; reporter: 7TFP. The method in brief:
as §1
For orientation: A reporter such as luciferase makes a cellular process visible.

In test [4] the test system is SW480. Described as above. The conditions noted are these: 5 µM; treatment time 24 h; reporter: 7TFP. The method in brief:
as §1

For the compound `C=C1C(=O)O[C@@H]2C[C@@]3(C)CCC[C@H](C)C3=C[C@H]12`, the cell viability in the test on DLD1 [1] is 1.01 ± 0.02; with HCT116, 0.875 ± 0.027; in the test on SW480 [2] it was 0.96 ± 0.0057. Also, the “TCF/Wnt firefly luciferase reporter signal” value in the test on DLD1 [3] amounted to 0.985 ± 0.0057; in the test on SW480 [4] it was 1.03 ± 0.067.
For `C=CCSCC1Nc2cc(Cl)c(S(N)(=O)=O)cc2S(=O)(=O)N1` (stereo not given), the cell viability with DLD1 [1] was 1.07 ± 0.042; in the test on HCT116, 1.11 ± 0.085; with SW480 [2] it was 1.03 ± 0.021. Also, the “TCF/Wnt firefly luciferase reporter signal” value was 1.06 ± 0.071 with DLD1 [3] and 1.02 ± 0.028 in the test with SW480 [4].
The like results for `CC(=O)O[C@H](CC(=O)[O-])C[N+](C)(C)C` were, in that order, 1.06 ± 0.05, 0.958 ± 0.044, 0.956 ± 0.043, 0.94 ± 0.073 and 0.996 ± 0.0057.
Take `O=C1OCC(Cc2ccccc2)C1c1ccccc1` (stereo not given) [3-Benzyl-2-phenyl-butyrolactone]: the cell viability with DLD1 [1] came to 1.07 ± 0.085; in the test with HCT116 it was 1.01 ± 0.014; with SW480 [2], 0.978 ± 0.045. Moreover, the “TCF/Wnt firefly luciferase reporter signal” value with DLD1 [3] amounted to 0.917 ± 0.12; with SW480 [4], 1.1 ± 0.078.
For `C[C@@H]1CC[C@H]2C(C)(C)[C@H]3C[C@@]12CC[C@@]3(C)O` the same measures were 1.02 ± 0.029, 1.07 ± 0.057, 1.03 ± 0.021, 1.03 ± 0.014 and 0.94 ± 0.083.
The like results for `CCCNCC(O)COc1ccccc1C(=O)CCc1ccccc1` (stereo not given) were, in that order, 0.96 ± 0.085, 1.07 ± 0.22, 0.927 ± 0.033, 1.06 ± 0.091 and 0.883 ± 0.12.
For `CCCCCCCCCCCCCc1ccco1` the same measures were 1.05, 1.03 ± 0.021, 1.02 ± 0.021, 0.964 ± 0.14 and 0.987 ± 0.12.
Turning to `CC(=O)Nc1nnc(S(N)(=O)=O)s1`, the results for the cell viability in the test on DLD1 [1], with HCT116 and in the test on SW480 [2] were 0.981 ± 0.055, 0.907 ± 0.11 and 0.989 ± 0.016, respectively. Further, the “TCF/Wnt firefly luciferase reporter signal” value in the test on DLD1 [3] was determined as 0.865 ± 0.044; in the test with SW480 [4] it was 1.09 ± 0.092.
For `COc1ccc(C(=O)Oc2ccc(/C=N/NC(N)=O)cc2)cc1` [Anthramycin derivative (C16H15N3O4)] the same measures were 1.2 ± 0.2, 0.991 ± 0.07, 1.02 ± 0.071, 0.938 ± 0.12 and 1.05 ± 0.028.
The like results for `C=CCCCCCCCCC(=O)[O-].C=CCCCCCCCCC(=O)[O-].[Zn+2]` were, in that order, 0.996 ± 0.049, 0.903 ± 0.011, 0.964 ± 0.023, 0.94 ± 0.24 and 0.968 ± 0.041.
For `C1CNCCN1` the same measures were 1.004 ± 0.0092, 0.96 ± 0.071, 0.987 ± 0.018, 1.25 ± 0.021 and 1.05 ± 0.042.
On to `CC1(C)C(=O)C=CC2(C)C1C=CC1(C)C2CCC2(C)C(c3ccoc3)OC(=O)C3OC312` (stereo not given), for which the cell viability in the test on DLD1 [1] was found to be 1.07 ± 0.042; with HCT116 it was 1.1 ± 0.13; with SW480 [2], 1.05. The “TCF/Wnt firefly luciferase reporter signal” value stood at 1.01 ± 0.1 in the test with DLD1 [3] and 0.964 ± 0.094 in the test on SW480 [4].
For `CC(=O)OCC1=C(C(=O)O)N2C(=O)[C@@H](NC(=O)Cc3cccs3)[C@H]2SC1` the same measures were 1.05 ± 0.021, 1.06 ± 0.021, 1.03 ± 0.028, 0.953 ± 0.016 and 1 ± 0.028.
For `CN[C@H](CC(C)C)C(=O)N[C@H]1C(=O)N[C@@H](CC(N)=O)C(=O)N[C@H]2C(=O)N[C@H]3C(=O)N[C@H](C(=O)N[C@H](C(=O)O)c4cc(O)cc(O)c4-c4cc3ccc4O)[C@H](O)c3ccc(c(Cl)c3)Oc3cc2cc(c3O[C@@H]2O[C@H](CO)[C@@H](O)[C@H](O)[C@H]2O[C@H]2C[C@](C)(N)[C@H](O)[C@H](C)O2)Oc2ccc(cc2Cl)[C@H]1O` the same measures were 1.08 ± 0.11, 1.01 ± 0.014, 0.979 ± 0.012, 1.09 ± 0.057 and 1.02 ± 0.035.
For `O=C(CCCN1CCN(c2ccccn2)CC1)c1ccc(F)cc1` the same measures were 1.03 ± 0.028, 0.963 ± 0.12, 0.994 ± 0.023, 0.985 ± 0.064 and 1.01 ± 0.028.
Turning to `CN(C)CCC=C1c2ccccc2CCc2ccccc21`, the cell viability turned out to be 0.958 ± 0.036 in the test with DLD1 [1], 0.997 ± 0.047 in the test with HCT116 and 0.989 ± 0.016 with SW480 [2]. In addition, the “TCF/Wnt firefly luciferase reporter signal” value in the test on DLD1 [3] was found to be 0.952 ± 0.061; in the test with SW480 [4], 0.963 ± 0.046.
For the compound `Cc1cc(O)cc(C)c1Cl`, the cell viability in the test with DLD1 [1] is 0.903 ± 0.012; in the test on HCT116 it was 0.8955 ± 0.0021; in the test on SW480 [2], 0.918 ± 0.13. For the same compound, the figures for the “TCF/Wnt firefly luciferase reporter signal” value in the test on DLD1 [3] and with SW480 [4] were 0.881 ± 0.059 and 1.01, respectively.
The like results for `Cn1c(=O)c2nc(C3CCCC3)[nH]c2n(C)c1=O` were, in that order, 1.07 ± 0.064, 1.05 ± 0.1, 1.02 ± 0.047, 1.01 ± 0.17 and 0.968 ± 0.039.
For `CN1CCC(OC(c2ccccc2)c2ccccc2)CC1` the same measures were 0.969 ± 0.044, 1.02 ± 0.014, 0.979 ± 0.024, 1.12 ± 0.13 and 1.16 ± 0.092.
For `CNCc1ccccc1` the same measures were 1.03 ± 0.014, 1.125 ± 0.0071, 1.03 ± 0.021, 1.03 ± 0.067 and 1.045 ± 0.0071.
For the compound `NC12CC3CC(CC(C3)C1)C2`, the cell viability was 0.979 ± 0.028 in the test with DLD1 [1], 0.944 ± 0.058 with HCT116 and 1.04 ± 0.021 in the test on SW480 [2]. The “TCF/Wnt firefly luciferase reporter signal” value in the test on DLD1 [3] was determined as 0.908 ± 0.34; in the test on SW480 [4], 1.025 ± 0.0071.
The like results for `CC(C(=O)O)[C@H]1CCC2C3CC=C4C[C@@H](O)CC[C@]4(C)C3CC[C@@]21C` (stereo partly drawn) [3beta-HYDROXY-23,24-BISNORCHOL-5-ENIC ACID] were, in that order, 1.09 ± 0.057, 1.05 ± 0.071, 0.999 ± 0.016, 1.01 ± 0.021 and 1.09 ± 0.028.
Consider `Cc1ccc(Cl)c(Nc2ccccc2C(=O)O)c1Cl`, for which the figures for the cell viability with DLD1 [1], with HCT116 and in the test with SW480 [2] were 1.04 ± 0.067, 1.06 ± 0.086 and 1 ± 0.052, respectively. The “TCF/Wnt firefly luciferase reporter signal” value in the test on DLD1 [3] is 1.04 ± 0.021; in the test with SW480 [4], 1.05 ± 0.064.
Turning to `CC1(C)S[C@@H]2[C@H](NC(=O)[C@H](N)c3ccc(O)cc3)C(=O)N2[C@H]1C(=O)O`, the cell viability amounted to 0.928 ± 0.049 in the test on DLD1 [1], 1.02 ± 0.067 with HCT116 and 0.95 ± 0.016 in the test with SW480 [2]. In addition, the “TCF/Wnt firefly luciferase reporter signal” value in the test on DLD1 [3] is 1.11 ± 0.092; with SW480 [4], 1.01.
Take `CC(N)C(=O)OC(C)(C)Cc1ccc(Cl)cc1` (stereo not given): the cell viability in the test on DLD1 [1] stood at 1.11 ± 0.042; with HCT116, 1.15 ± 0.064; in the test with SW480 [2], 1.02 ± 0.036. For the same compound, the “TCF/Wnt firefly luciferase reporter signal” value in the test with DLD1 [3] amounted to 0.945 ± 0.013; in the test on SW480 [4], 0.879 ± 0.1.
The like results for `Cc1c(C(N)=O)cc([N+](=O)[O-])cc1[N+](=O)[O-]` were, in that order, 0.985 ± 0.035, 0.926 ± 0.15, 0.981 ± 0.056, 0.9 ± 0.05 and 0.9925 ± 0.0064.
